Laboratory results from PubChem BioAssay (Tox21).
Records with an inconclusive call do not appear. A call without a number means that no potency is given here. Active and inactive are the calls of the source. Calls come from the whole dose curve; as a rule, active = well fitted inhibition curve with a large enough effect in the repeat runs; inconclusive = weak or mixed curves; inactive = flat fitted curve, though single readings scatter.

target: Voltage-gated inwardly rectifying potassium channel KCNH2 (Homo sapiens) (UniProt Q12809); experiment: Human Ether-a-go-go-Related Gene (hERG) channel small molecule antagonists: fluorescence cell-based qHTS assay (AID 1671200); settings: hERG-U2OS cells, FluxOR thallium flux fluorescence; series mostly up to 76.8 µM; note: nearly all actives have a fitted effect of over 50% in size
In short: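 Channel function was assessed by thallium flux. Cells seeded the previous day and kept at 37 C took up FluxOR II dye over 1 h in the dark at room temperature, then sat another 10 min before stimulation.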
Potency is the fitted concentration of half-maximal effect.

Sequence of Voltage-gated inwardly rectifying potassium channel KCNH2 (Homo sapiens) (Q12809 whole entry, looked up): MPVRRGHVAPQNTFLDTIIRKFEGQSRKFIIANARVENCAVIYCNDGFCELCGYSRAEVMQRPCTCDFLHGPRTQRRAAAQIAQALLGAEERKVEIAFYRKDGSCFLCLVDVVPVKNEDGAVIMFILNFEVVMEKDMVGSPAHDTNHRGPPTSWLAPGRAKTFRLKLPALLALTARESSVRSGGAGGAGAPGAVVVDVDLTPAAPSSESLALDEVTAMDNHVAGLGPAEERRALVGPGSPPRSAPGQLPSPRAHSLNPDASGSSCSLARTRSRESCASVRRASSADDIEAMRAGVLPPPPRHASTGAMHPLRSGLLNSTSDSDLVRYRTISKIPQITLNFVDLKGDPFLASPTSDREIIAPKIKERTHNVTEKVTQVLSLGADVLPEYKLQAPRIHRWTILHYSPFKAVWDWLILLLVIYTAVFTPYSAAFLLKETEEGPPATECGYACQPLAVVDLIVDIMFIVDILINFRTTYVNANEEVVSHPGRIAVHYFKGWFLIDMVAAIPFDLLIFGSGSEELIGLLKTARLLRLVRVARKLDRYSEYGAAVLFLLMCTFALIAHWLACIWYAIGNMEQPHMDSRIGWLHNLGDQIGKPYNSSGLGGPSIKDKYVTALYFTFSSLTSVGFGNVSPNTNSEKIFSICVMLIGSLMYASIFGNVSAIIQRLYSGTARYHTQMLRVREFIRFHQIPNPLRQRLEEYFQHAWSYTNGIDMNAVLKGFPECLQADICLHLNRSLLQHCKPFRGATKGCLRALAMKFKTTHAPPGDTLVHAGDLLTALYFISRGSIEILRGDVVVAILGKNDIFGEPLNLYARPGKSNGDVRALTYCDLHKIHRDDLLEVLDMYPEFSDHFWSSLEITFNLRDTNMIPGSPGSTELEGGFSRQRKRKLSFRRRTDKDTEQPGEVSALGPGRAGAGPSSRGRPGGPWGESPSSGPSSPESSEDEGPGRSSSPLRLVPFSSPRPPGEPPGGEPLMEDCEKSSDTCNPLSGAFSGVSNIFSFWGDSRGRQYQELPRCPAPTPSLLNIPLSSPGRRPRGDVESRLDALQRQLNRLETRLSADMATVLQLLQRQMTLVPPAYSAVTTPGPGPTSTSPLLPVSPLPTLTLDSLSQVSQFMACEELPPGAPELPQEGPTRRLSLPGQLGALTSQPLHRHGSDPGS

SMILES	Potency
CC(C)=CCCC(C)CCOC(=O)C(C)C (configuration not stated)	inactive
Cc1oc(-c2ccccc2)nc1CCOc1ccc(C[C@H](Nc2ccccc2C(=O)c2ccccc2)C(=O)O)cc1	inactive
O=C1C=CC(=O)N1c1ccccc1	49 µM (active)
CS(C)(=O)=O	inactive
O=C(O)CCn1c2c(c3ccccc31)C[C@H](NS(=O)(=O)c1ccc(F)cc1)CC2	inactive
CC(=O)Oc1ccc(C2(c3ccc(OC(C)=O)cc3)Oc3ccccc3NC2=O)cc1	inactive
CCN(CC)CCSC(=O)C(c1ccccc1)c1ccccc1	2.68 µM (active)
CCCCOCC	inactive
CCOC(/C=C(\C)CCC=C(C)C)OCC	inactive
CC1=CP(=O)(c2ccccc2)CC1 (configuration not stated)	inactive
CC(NCCC(c1ccccc1)c1ccccc1)c1ccccc1 (configuration not stated)	1.69 µM (active)
CCN(CC)c1ccc(N)cc1	25.2 µM (active)
